This is a sample that favours compounds with a hit; in the whole collection about 10% have one here.
RORg inh = qHTS for inhibitors of ROR gamma transcriptional activity | AID 2551, 2010 | hit rate 5.4% among 310,000 | Nuclear receptor ROR-gamma (Mus musculus), P51450 | Drosophila S2 Gal4-RORgamma UAS-luciferase reporter, 20 h | Potency, µM (series often up to 53.6 µM), most hits filed as inhibitors; further: nearly all actives have a fitted effect of over 60% in size
Target sequence (P51450 whole entry, looked up, the tested form may be a part): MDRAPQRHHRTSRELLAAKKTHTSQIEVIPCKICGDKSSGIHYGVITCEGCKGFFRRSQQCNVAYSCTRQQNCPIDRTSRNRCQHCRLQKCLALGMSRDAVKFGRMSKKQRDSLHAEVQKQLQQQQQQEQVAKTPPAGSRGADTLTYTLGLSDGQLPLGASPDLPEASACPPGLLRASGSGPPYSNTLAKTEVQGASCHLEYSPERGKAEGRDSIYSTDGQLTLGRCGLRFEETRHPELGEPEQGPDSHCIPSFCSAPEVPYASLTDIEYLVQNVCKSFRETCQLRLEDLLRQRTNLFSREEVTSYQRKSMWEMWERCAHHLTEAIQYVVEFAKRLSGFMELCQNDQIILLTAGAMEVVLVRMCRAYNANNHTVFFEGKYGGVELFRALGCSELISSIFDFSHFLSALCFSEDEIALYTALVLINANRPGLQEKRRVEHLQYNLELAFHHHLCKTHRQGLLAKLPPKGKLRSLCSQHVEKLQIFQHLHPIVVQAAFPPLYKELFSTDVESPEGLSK
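ROR gamma transcriptional activity was tracked as Gal4-UAS luciferase output in stably transfected Drosophila Schneider cells, with compound added 1 hr before 700 uM copper sulfate induction and a 20 hr ambient-temperature incubation.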
SW480 rereplic = A quantitative high throughput screen for small molecules that induce DNA re-replication in SW480 colon adenocarcinoma cells. SW480 DNA re-replication, Hoechst DNA content imaging, 48 h. Potency, µM (titrated, usually from 46.1 µM), usual class: activators. hit rate 1.8% among 340,000; further: nearly all actives have a fitted effect of over 55% in size
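Compounds, transferred as 23 nL by pin tool, were incubated with cells for 48 hr; DNA content per nucleus was then quantified by Hoechst staining and fluorescence plate imaging.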
ELG1 repair inh = qHTS screen for small molecules that inhibit ELG1-dependent DNA repair in human embryonic kidney (HEK293T) cells expressing luciferase-tagged ELG1 | HEK293T ELG1-luciferase reporter, luminescence, 16 h; DNA damage induced by 5-fluorouridine | Potency, µM (titrated, usually from 46.1 µM), usual class: inhibitors | hit rate 2.3% among 330,000 | AID 504467, 2011; further: nearly all actives have a fitted effect of over 55% in size
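Step one: seed 2,000 cells per well. Step two: pin-transfer compound or DMSO alongside 5-fluorouridine. Step three: incubate 16 hr, 37 °C, 5% CO2. Step four: add ONE-Glo, wait 30 min, read luminescence.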
MCF10A rereplic = A quantitative high throughput screen for small molecules that induce DNA re-replication in MCF 10a normal breast cells | MCF 10A DNA re-replication, Hoechst nuclear intensity, 48 h | Potency, µM (top dose mostly 46.1 µM), most hits filed as activators | hit rate 2.9% among 350,000 | AID 624296, 2012; further: nearly all actives have a fitted effect of over 50% in size
VP16 counter = VP16 counterscreen qHTS for inhibitors of ROR gamma transcriptional activity | Drosophila S2 Gal4-VP16 UAS-luciferase, luminescence, 20 h | Potency, µM (titrated, usually from 53.6 µM), actives largely listed as inhibitors | hit rate 3.5% among 310,000 | AID 2546, 2010;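 further: Gal4-VP16 expression switched on by copper sulfate through the metallothionein promoter; nearly all actives have a fitted effect of over 50% in size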
Numbers stand for hits; [ ] = dose if it differs, or a comment. The call rests on the fitted dose curve; in most records, active means well fitted curve in the direction sought with a large enough effect; inconclusive means small, poorly fitted or top-dose-only effect, or another doubt; inactive means no such curve, though single readings can be large; an effect the other way counts as inactive or inconclusive.

`O=C(CCNC(=O)c1ccc(Br)cc1)Nc1ccc(S(=O)(=O)Nc2ncccn2)cc1` gave SW480 rereplic inactive, ELG1 repair inh inactive and MCF10A rereplic inactive.
`Cc1nc2cnc(N(C)C)nc2n(CCc2ccccc2)c1=O` gave RORg inh inactive and VP16 counter inactive.
`CCCCCCSc1cccc(-c2nc3ccc(Cl)cn3c2NCc2ccccc2)c1` gave SW480 rereplic inactive, ELG1 repair inh inactive and MCF10A rereplic 21µM.
For COc1ccc(CCn2c(=N)c(C(=O)NCCN3CCOCC3)cc3c(=O)n4cccc(C)c4nc32)cc1OC the results were RORg inh inactive, SW480 rereplic 16µM, ELG1 repair inh inconclusive, MCF10A rereplic inconclusive and VP16 counter inactive.
For COc1cc(C2c3cc4c(cc3CC3COC(=O)N32)OCO4)cc(OC)c1OC (centres undefined) the results were SW480 rereplic 1.2µM and MCF10A rereplic 1.3µM.
For CCSc1nc2sc3c(c2c(=O)[nH]1)CCc1ccccc1-3 the results were RORg inh inconclusive, SW480 rereplic inconclusive, ELG1 repair inh inactive, MCF10A rereplic inconclusive and VP16 counter inactive.
COc1ccc(S(=O)(=O)NCC2CCCO2)cc1C(=O)O (centres undefined) was read as RORg inh inactive, SW480 rereplic inactive, ELG1 repair inh inactive, MCF10A rereplic inactive and VP16 counter inactive.
`O=S(=O)(O)c1ccc(N2N=C(c3ccccc3)CC2c2ccccc2)cc1` (centres undefined) gave RORg inh inactive, SW480 rereplic 15µM, ELG1 repair inh inactive, MCF10A rereplic inactive and VP16 counter inactive.
CCN1C(=O)CC(NNC(=O)c2ccc(Cl)cc2)C1=O (centres undefined) was read as RORg inh inactive, SW480 rereplic inactive, ELG1 repair inh inactive, MCF10A rereplic inactive and VP16 counter inactive.
`COCc1ccc(C(=O)NC2CCCc3c2cnn3-c2ccc(C)c(C)c2)o1` (centres undefined) gave RORg inh inconclusive, SW480 rereplic inactive, ELG1 repair inh inconclusive, MCF10A rereplic inactive and VP16 counter 11µM.
`CC(=O)C1(C)CC2=C(CCCC2(C)C)CC1C` (centres undefined) gave RORg inh inactive and VP16 counter inactive.
For COc1ccc(C(=O)Oc2cc3c4c(c2)C(C)=CC(C)(C)N4C(=O)C3=O)cc1OC the results were RORg inh inactive, SW480 rereplic inactive, ELG1 repair inh inconclusive, MCF10A rereplic inactive and VP16 counter inactive.
For COc1ccccc1-n1cc(-c2ccccc2)[nH]c1=S the results were RORg inh 3.98µM, SW480 rereplic inconclusive, ELG1 repair inh inactive, MCF10A rereplic inactive and VP16 counter 20µM.
Cc1cc(C(=O)NC(=S)Nc2ccccc2N2CCCC2)ccc1[N+](=O)[O-] was read as RORg inh 2.51µM, SW480 rereplic inconclusive, ELG1 repair inh inactive, MCF10A rereplic inactive and VP16 counter 3.16µM.
CC(=O)O[C@@H]1[C@H]2[C@@H](C[C@@H](C)[C@@H]3CCC(=O)[C@@]13C)OC(=O)[C@@H]2C was read as RORg inh inactive, SW480 rereplic inactive[9.22 µM], ELG1 repair inh inactive, MCF10A rereplic inactive and VP16 counter inactive.
CN(C)c1ccc(NC(=O)Cn2c(=O)n(Cc3ccccc3)c(=O)c3ccccc32)cc1 was read as RORg inh inactive, SW480 rereplic inactive, ELG1 repair inh inactive, MCF10A rereplic inactive and VP16 counter inactive.
Screening CCOc1cccc(-c2c(C(=O)N/N=C/c3ccoc3)nnn2-c2nonc2N)c1 returned RORg inh 10µM, SW480 rereplic inactive, ELG1 repair inh inactive, MCF10A rereplic inactive and VP16 counter inconclusive.
For COC(=O)[C@]1(Cc2ccccc2)N[C@H](c2ccc(-c3ccc(Cl)c(Cl)c3)cc2)[C@@H]2C(=O)N(C)C(=O)[C@@H]21 the results were SW480 rereplic inactive, ELG1 repair inh inactive and MCF10A rereplic inactive.
Screening O=C(N/N=C/c1ccccc1Cl)c1n[nH]c2c1CCCC2 returned RORg inh 2.8µM, SW480 rereplic inactive, ELG1 repair inh inconclusive, MCF10A rereplic inactive and VP16 counter inconclusive.
Screening O=S(=O)(/N=C(/Nc1ccccc1)c1ccccc1O)c1ccccc1 returned RORg inh inactive, SW480 rereplic inactive, ELG1 repair inh inactive, MCF10A rereplic inactive and VP16 counter inactive.
Cc1ccc(CN2CC(C(=O)Nc3ncc(C)s3)CC2=O)cc1 (centres undefined) was read as SW480 rereplic inactive, ELG1 repair inh inactive and MCF10A rereplic inactive.
`COC(=O)C(C)Sc1ccc2nnc(-c3ccc(F)cc3)n2n1` (centres undefined) gave RORg inh inactive, SW480 rereplic inactive, ELG1 repair inh inactive, MCF10A rereplic inactive and VP16 counter inactive.
`CC1CCN(CCc2nc3cc(NC(=O)COc4ccc(Cl)cc4)ccc3n2C)CC1` gave RORg inh inactive, SW480 rereplic 18µM, ELG1 repair inh inactive, MCF10A rereplic 16µM and VP16 counter inactive.
`FC(F)(F)c1ccccc1NC(=S)N/N=C1\CC2CC=CC12` (centres undefined) gave RORg inh 0.5µM, SW480 rereplic inactive, ELG1 repair inh inactive, MCF10A rereplic inconclusive and VP16 counter 14µM.
For CCc1cc(=O)oc2cc(C)cc(OC(C)C(=O)NCc3cccnc3)c12 (centres undefined) the results were RORg inh inactive, SW480 rereplic inactive, ELG1 repair inh inactive, MCF10A rereplic inactive and VP16 counter inactive.
Cn1cccc1C(=O)NC(=O)COC(=O)c1ccc(S(C)(=O)=O)c([N+](=O)[O-])c1 was read as SW480 rereplic 16µM, ELG1 repair inh inconclusive and MCF10A rereplic 5.8µM.
`COc1cc(/C=C2/SC(=S)N(CC(=O)Nc3nc4ccccc4s3)C2=O)cc(OC)c1OC` gave RORg inh 10µM, SW480 rereplic inconclusive, ELG1 repair inh inactive, MCF10A rereplic inactive and VP16 counter inactive.
`CC(C)CNC(=O)c1coc(=O)c(Br)c1` gave RORg inh inactive, SW480 rereplic inconclusive, ELG1 repair inh inconclusive, MCF10A rereplic 21µM and VP16 counter inactive.
Screening CCc1nnc(NC(=O)c2cccc(S(=O)(=O)N3CCN(c4ccccc4)CC3)c2)s1 returned RORg inh 13µM, SW480 rereplic inconclusive, ELG1 repair inh inconclusive, MCF10A rereplic inactive and VP16 counter inconclusive.
For CCOC(=O)c1cccc2c1-c1ccccc1/C2=N/O the results were RORg inh inactive, SW480 rereplic inactive, ELG1 repair inh inconclusive, MCF10A rereplic inactive and VP16 counter inconclusive.
For CCO[C@H]1OC(C(=O)N2CCOCC2)=C[C@@H](C2CC2)[C@@H]1CCCO the results were RORg inh inactive, SW480 rereplic inconclusive, ELG1 repair inh inactive, MCF10A rereplic inconclusive and VP16 counter inactive.
`CN(C)c1ccnc(-c2ccccc2C(F)(F)F)n1` gave RORg inh inactive and VP16 counter inactive.
COc1ccccc1NC(=S)NC(=O)/C=C/c1ccco1 was read as RORg inh 13µM, SW480 rereplic inactive, ELG1 repair inh inactive, MCF10A rereplic inactive and VP16 counter 20µM.

Screening data as filed in PubChem.
